# Hits are enriched below; roughly 0.5% of the tested compounds scored in any of these assays.
# Keap1 Nrf2 FP = inhibitors of human Keap1-Nrf2 protein-protein interaction. Q14145. Keap1 Kelch-Nrf2 peptide fluorescence polarization, 1536-well. inhibition, % at 9.4 µM. actives 0.15% (n = 340,000); in the data active = inhibition above about 12%;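 also: human Keap1 Kelch domain with fluorescein labeled Nrf2 9mer peptide probe; higher means more block of Keap1 binding to Nrf2 peptide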
# Target sequence (Q14145 whole entry, looked up, the tested form may be a part): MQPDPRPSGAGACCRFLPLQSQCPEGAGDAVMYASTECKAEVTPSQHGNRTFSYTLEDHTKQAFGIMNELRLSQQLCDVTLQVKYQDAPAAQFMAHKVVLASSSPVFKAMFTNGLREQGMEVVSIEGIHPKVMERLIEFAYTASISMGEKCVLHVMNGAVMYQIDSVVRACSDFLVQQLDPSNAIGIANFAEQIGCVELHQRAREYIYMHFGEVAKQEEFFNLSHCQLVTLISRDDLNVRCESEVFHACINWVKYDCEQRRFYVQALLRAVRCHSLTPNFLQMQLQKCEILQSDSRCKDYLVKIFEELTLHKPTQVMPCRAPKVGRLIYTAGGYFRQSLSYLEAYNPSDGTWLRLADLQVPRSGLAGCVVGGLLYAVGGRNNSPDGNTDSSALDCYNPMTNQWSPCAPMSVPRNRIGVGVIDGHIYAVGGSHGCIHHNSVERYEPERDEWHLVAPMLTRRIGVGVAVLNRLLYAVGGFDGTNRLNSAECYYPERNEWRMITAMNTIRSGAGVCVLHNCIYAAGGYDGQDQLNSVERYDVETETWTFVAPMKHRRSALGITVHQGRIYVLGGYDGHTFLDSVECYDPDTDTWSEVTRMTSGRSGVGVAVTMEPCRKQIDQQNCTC
# C-LANA FP = blocks KSHV LANA C-terminal domain binding to DNA; MBP-C-LANA/FAM-LBS DNA binding, fluorescence polarization; inhibition, % at 9 µM; actives 0.078% (n = 340,000); AID 504423;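 active = highest replicate inhibition at or above 60% at 9 µM, even if other replicates fall short; inactive = all replicates below 60% inhibition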
# cardiac RTF act = cardiac RTF calcium sensitization; P19429+P45379; IANBD-labeled TnC RTF fluorescence at EC20 calcium; 0% EC20 calcium, 100% full calcium; activation, % at 7.2 µM; actives 0.24% (n = 340,000);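 active = activation above the mean over all tested compounds plus 3 SD, cut at about 30% in these data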;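 also: rise in fluorescence read as greater calcium sensitivity of cardiac thin filaments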
# RTF Ca sens inh = cardiac RTF calcium desensitization; AID 493244; P19429+P45379; actives 0.12% (n = 340,000); IANBD-labeled cardiac RTF, Ca2+ fluorescence; inhibition, % at 7.15 µM;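 active = inhibition above the mean inhibition of all tested compounds plus 3 SD, cut at about 17% in these data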;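 also: assay run at fixed EC70 calcium of 1.6 mM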
# RTF Ca inh conf = cardiac RTF calcium sensitivity inhibition, confirmation | shares compounds with RTF Ca sens inh | reconstituted cardiac thin filaments, calcium sensitivity fluorescence | inhibition, % at 7.15 µM | actives 8% (n = 360); in the data active = inhibition above about 18%
# Numbers stand for hits; – = inactive; · = no result shown; + = active, no number.
SMILES,Keap1 Nrf2 FP,C-LANA FP,cardiac RTF act,RTF Ca sens inh,RTF Ca inh conf
COc1cccc(C(=O)Nc2cccc(C(=O)N3CCOCC3)c2)c1,–,–,–,21,–
COc1ccccc1NC(=O)C[n+]1ccccc1C,–,–,–,–,·
Cc1cc(-c2cccs2)c2c(N)c(C(=O)c3ccc4c(c3)OCO4)sc2n1,–,–,–,–,·
O=C1CCNc2ccc(-c3ccccc3)cc21,24,84,64,–,·
O=C(O)c1ccc(NS(=O)(=O)c2ccc3c(c2)C2C=CCC2C(c2ccccc2F)N3)cc1 (stereo unspecified),–,108,–,–,·
CN(C)CC[C@@H](c1ccc(Cl)cc1)c1ccccn1,–,–,–,17,–
CCn1c(=O)c2c(nc(SCC(=O)Nc3ccccc3)n2C)n(C)c1=O,–,–,–,–,·
CC1CCN(C2=NC(=O)/C(=C/c3cccc(O)c3)S2)CC1,–,–,–,–,·
CCN(C(=O)Cn1ccc(C(F)(F)F)n1)c1c(N)n(Cc2ccccc2)c(=O)[nH]c1=O,–,–,–,–,·
CN1CCN(C2=CC3=CC(=C(C#N)C#N)CCC3CC2)CC1 (stereo unspecified),–,–,+,–,·
Cc1ccc2c(c1)C(=O)CCN2,–,–,–,–,·
O=C(Nc1ccccc1OC(F)F)c1ccc(-n2cncn2)c([N+](=O)[O-])c1,–,–,–,87,–
Cc1nc(-n2[nH]c3c(c2=O)CCCC3)[nH]c(=O)c1Cc1ccccc1,–,–,33,–,·
O=C1N[C@@H](Cc2ccccc2)C(=O)N2CCCC12 (stereo partly specified),–,–,–,–,·
CCC(Oc1ccc(C)cc1)C(=O)Nc1ccccc1C(=O)N1CCOCC1 (stereo unspecified),–,–,–,–,·
Cc1ccc(-n2c(SCC(=O)Nc3ccc4c(c3)OCCO4)nnc2-c2ccco2)cc1,–,–,–,17,–
C=C[C@@]1(C)CC(=O)[C@]2(O)[C@@]3(C)[C@@H](O)CCC(C)(C)[C@@H]3[C@H](O)[C@H](OC(C)=O)[C@@]2(C)O1,–,–,–,19,–
O=C1N[C@@H](Cc2cnc[nH]2)C(=O)N2CCC[C@@H]12,–,–,–,17,–
Cc1nc(N2CCc3ccccc3C2)[nH]c(=O)c1Cc1ccccc1,–,–,–,–,·
O=S(=O)(c1ccc2ncn(O)c2c1)N1CCOCC1,–,–,–,22,–
Cn1c(Cn2cnc([N+](=O)[O-])n2)nnc1SCC(=O)Nc1ccccc1,–,–,–,17,–
COc1ccc(-c2cc(-c3ccc(OC)cc3)[nH]n2)cc1,–,–,–,17,–
O=S(=O)(c1cccc(F)c1)N1CCN(c2nc(-c3cccnc3)nc3ccccc23)CC1,–,–,–,–,·
COc1ccc2c(CC(=O)Nc3ncc(C)s3)coc2c1,–,78,–,–,·
Nc1ccc2c(c1)C(O)c1cccc(C(=O)O)c1-2 (stereo unspecified),–,–,–,–,·
SMILES,Keap1 Nrf2 FP,C-LANA FP,cardiac RTF act,RTF Ca sens inh,RTF Ca inh conf
COc1cc([C@@H]2[C@H]3CN(C)CC=C3C(C#N)=C(N)C2(C#N)C#N)cc2c1OCO2,–,–,–,–,·
Cc1ccc(C)c(OCCC(=O)NNC(=O)c2ccccc2)c1,–,–,–,17,–
O=c1oc2cc(Br)ccc2n1Cc1ccccc1,–,–,–,–,·
O=C(O)c1ccc(CNC(=O)c2ccccc2NC(=O)c2cccc([N+](=O)[O-])c2)cc1,–,–,–,18,–
CC1CCC2(CC1)NC(=O)N(CC(=O)N1CCN(c3ccccc3)CC1)C2=O (stereo unspecified),–,–,–,–,·
Cc1ccc(C(=O)NCCN(C)C)c(C)c1,–,–,–,–,·
Cc1ccc(C)c(OCCC(=O)NNC(=O)c2ccncc2)c1,–,–,–,–,·
Cc1[nH][nH]c(=O)c1N=Nc1ccccc1Cl,–,·,–,–,·
CC[C@]1(C(=O)OC)[C@H]2C(=O)N(C)C(=O)[C@H]2[C@H]2CN(C)C(=NC3CCCCC3)N21,–,–,–,–,·
COc1cccc(/C=N/Nc2nc3ccccc3n3cnnc23)c1O,–,–,–,23,40
O=C(COc1ccccc1Cl)Nc1ccc2c(c1)OCO2,–,–,–,19,–
O=C1CC(c2ccco2)CC2=C1C=Nc1ccccc1N2 (stereo unspecified),–,–,–,–,·
C/C(=N\NC(=O)c1nnn(-c2nonc2N)c1-c1ccccc1)c1ccco1,–,–,–,–,·
Nc1nnnn1/N=C/c1cc(Cl)ccc1O,–,–,–,–,·
CC(Oc1cccc(Cl)c1)C(=O)Nc1ccc(S(=O)(=O)N(C)C2CCN(C)CC2)cc1 (stereo unspecified),–,–,–,–,·
Cn1c(=O)c2c(nc(N3CCc4ccccc4C3)n2Cc2ccccc2F)n(C)c1=O,–,–,–,–,·
CCCC(C)NC1=NCCCCC1 (stereo unspecified),–,–,–,18,–
Cc1ccsc1C1C=C(c2cccc(Br)c2)Nc2ncnn21 (stereo unspecified),–,–,46,–,·
Cc1nnc(SCC(=O)NCCN2C(=O)CSC2=O)n1-c1ccccc1,–,–,–,23,–
COc1cc(C(=O)N2CCN(C(=O)C3CC3)CC2)cc(OC)c1OC,–,–,–,20,–
Cc1ccc(Cl)c(OCC(=O)NC2CCN(Cc3ccccc3)CC2)c1,–,–,–,–,·
O=C1NC2(CCCC2)C(=O)N1CC(=O)N(Cc1ccccc1)c1ccccc1,–,–,–,–,·
CN1/C(=C\C=O)C(C)(C)c2ccccc21,–,–,–,–,·
Cc1c(Cl)c([N+](=O)[O-])nn1CC(=O)NC(C)c1ccccc1 (stereo unspecified),–,–,–,–,·
COc1ccc(C(=O)N2CCN(CCc3ccccc3)CC2)cc1[N+](=O)[O-],–,–,–,–,·
SMILES,Keap1 Nrf2 FP,C-LANA FP,cardiac RTF act,RTF Ca sens inh,RTF Ca inh conf
CCCCCCCCCCCCCCCC(=O)OC(CC(=O)O)C[N+](C)(C)C (stereo unspecified),–,–,–,18,–
COc1ccc(/C=C/C(=O)NC(=S)Nc2ccc(C(=O)O)cc2)cc1,–,–,33,58,–
Cc1c(Cl)c([N+](=O)[O-])nn1CC(=O)NCc1cccs1,–,–,–,18,–
O=C(O)C(Cc1ccccc1)N1C(=O)/C(=C/C=C/c2ccco2)SC1=S (stereo unspecified),26,106,–,64,27
COc1cccc(C2=CC(c3ccc(OC)c(OC)c3OC)n3nnnc3N2)c1 (stereo unspecified),–,–,–,–,·
O=C(O)c1ccccc1N=Nc1ccc(O)cc1,–,–,–,18,–
COc1cccc(/C=N/Nc2nc3ccccc3n3cnnc23)c1,–,–,–,–,·
COc1ccccc1OCC(O)COC(N)=O (stereo unspecified),–,–,–,18,–
Cc1ccc(NC(=O)CSc2nnc3n2CCCCC3)cc1,–,–,–,22,–
CCOn1c(=O)c(-c2cc3ccccc3o2)[n+]([O-])c2ccccc21,–,–,–,–,·
N#CC1=C(N)SC(N)=C(C#N)C1c1c(Cl)cccc1Cl,–,–,–,–,·
